Reference: PubChem BioAssay AID743395 (Broad Institute, 2014)
Screen size: about 1,200 compounds; about 480 (40%) were called active. How the calls were made is not given here. So high a share suggests a set chosen from earlier hits. Only a sample is shown. Where a call stands in place of a potency, no number is given. Potency and affinity values are given separately.

Assay: HepG2 cell cytotoxicity, dose response, cytotoxicity control, CellTiter-Glo luminescence, cherry-pick, set 2 (AID 743395)
Settings: HepG2 viability, CellTiter-Glo ATP luminescence, 72 h; series mostly up to 26 µM

Row | SMILES | outcome
1 | COc1ccc(CCC(=O)N2CCN(S(=O)(=O)c3ccc(OC(F)(F)F)cc3)CC2)cc1 | inactive
2 | CCS(=O)(=O)N1CC(=O)N2[C@H](C1)[C@@H](c1ccc(C#CCC(C)C)cc1)[C@@H]2CO | inactive
3 | CS(=O)(=O)N1CC(=O)N2[C@H](C1)[C@H](c1ccc(C#Cc3ccc(F)cc3)cc1)[C@@H]2CO | inactive
4 | CCS(=O)(=O)N1CC(=O)N2[C@H](CO)[C@@H](c3ccc(C#CCC(C)C)cc3)[C@@H]2C1 | inactive
5 | COc1ccccc1N1CCN(/N=C/C=C\c2ccccc2[N+](=O)[O-])CC1 | inactive
6 | COc1cc(SC)ccc1C(=O)N1CCN(c2ccccc2OC)CC1 | inactive
7 | Cc1ccc(C(=O)NCC(=O)OCC(=O)NC(C)c2ccccc2)s1 (configuration not stated) | inactive
8 | C[C@@H]1CN([C@@H](C)CO)C(=O)Cc2cc(N(C)C)ccc2O[C@@H]1CN(C)Cc1ccccc1 | inactive
9 | C[C@H](CO)N1C[C@H](C)[C@H](CN(C)Cc2ccc(Cl)c(Cl)c2)Oc2ccc(NC(=O)C3CCCCC3)cc2CC1=O | inactive
10 | C[C@@H]1CN([C@@H](C)CO)C(=O)c2cc(NC(=O)Nc3cccc4ccccc34)ccc2O[C@@H](C)CCCCO[C@@H]1CN(C)Cc1ccc2c(c1)OCO2 | inactive
11 | C[C@@H]1CN([C@@H](C)CO)C(=O)c2cccc(NC(=O)Nc3ccc4c(c3)OCO4)c2O[C@H]1CN(C)S(=O)(=O)c1ccccc1 | inactive
12 | C[C@H]1CCCCO[C@H](CN(C)C(=O)Cc2ccccc2)[C@@H](C)CN([C@@H](C)CO)C(=O)c2cc(N(C)C)ccc2O1 | inactive
13 | C[C@@H]1CN([C@@H](C)CO)C(=O)Cc2cc(NC(=O)Nc3ccc(C(F)(F)F)cc3)ccc2O[C@H]1CN(C)C(=O)Nc1ccccc1 | inactive
14 | C[C@@H]1CN([C@H](C)CO)C(=O)c2cc(NC(=O)Cc3cn(C)c4ccccc34)ccc2O[C@@H]1CN(C)Cc1ccc(Cl)c(Cl)c1 | inactive
15 | CCNC(=O)C1CCCN(C(=O)c2cc(F)ccc2C)CC1 (configuration not stated) | inactive
16 | CCNC(=O)C1(C)CCN(C(=O)c2cc(F)ccc2C)C1 (configuration not stated) | inactive
17 | Cc1cccc(CC(=O)Nc2cccnc2)c1 | inactive
18 | CN1c2ccc(-c3ccc(C#N)cc3)cc2[C@H]2[C@H](CCN2S(=O)(=O)c2cccc(F)c2)[C@@H]1CO | inactive
19 | CN1c2ccc(-c3ccc(C#N)cc3)cc2[C@H]2[C@H](CCN2S(=O)(=O)c2cccc(F)c2)[C@H]1CO | inactive
20 | O=C(O)C1=C[C@@H](O)[C@@H](O)[C@H](O)C1 | inactive
21 | COc1ccc(C(=O)c2cc(OC)c(OC)c(OC)c2)cc1OC | inactive
22 | COc1ccc(C(=O)Nc2ccccc2C(=O)Nc2ccccc2)cc1 | inactive

Row | SMILES | outcome
23 | CCOCCOC(=O)COC(=O)c1ccccc1NC(=O)c1ccccc1 | inactive
24 | Cc1nc(NCc2cccnc2)c2c3c(sc2n1)CCCC3 | inactive
25 | COc1ccc(-c2cc(=O)c3c(O)cc(O)cc3o2)cc1 | inactive
26 | O=C1NC(=Nc2cccnc2)S/C1=C/c1ccc(F)cc1 | inactive
27 | Cn1cccc1/C=C1\SC(=Nc2ccc(O)cc2)NC1=O | inactive
28 | C=CC[C@@H](CC(=O)N(CCO)Cc1ccccc1)C(=O)N[C@H](COC(=O)[C@H](CC=C)CC(=O)OC(C)(C)C)Cc1c[nH]c2ccccc12 | inactive
29 | CCCNC(=O)N1[C@H](C#N)[C@H](c2ccc(C#Cc3ccc(F)cc3)cc2)[C@@H]1CO | inactive
30 | O=C(Nc1cc(F)ccc1F)N1CC(=O)N2[C@@H](CO)[C@H](c3ccc(C#CC4CCCCC4)cc3)[C@@H]2C1 | inactive
31 | CCCC#Cc1ccc([C@H]2[C@H](CO)N3C(=O)CN(C(=O)Nc4cc(F)ccc4F)C[C@@H]23)cc1 | inactive
32 | CC(C)CC#Cc1ccc([C@H]2[C@H](CO)N3C(=O)CN(C(=O)Nc4cc(F)ccc4F)C[C@@H]23)cc1 | inactive
33 | Cc1ccc(-c2cccc(CN3CCN(C(C)C)C(CCO)C3)c2)o1 (configuration not stated) | inactive
34 | COc1cc(-c2noc(C)c2C#Cc2ccccn2)cc(OC)c1OC | inactive
35 | COc1cc(-c2noc(C)c2C#Cc2ccsc2)cc(OC)c1OC | inactive
36 | CCOc1ccc(-c2cc(C(=O)N/N=C/c3ccc(O)cc3)c3ccccc3n2)cc1 | inactive
37 | O=C(CCC(=O)N1CCOc2ccc(Cl)cc21)N1CCN(c2ccccn2)CC1 | inactive
38 | CCN1CCCC(OC(=O)c2cc(-c3ccccc3Cl)nc3ccccc23)C1 (configuration not stated) | inactive
39 | COC(=O)Cc1c(O)ccn(Cc2ccc(Cl)c(Cl)c2)c1=O | inactive
40 | CN1C(=O)c2cc(NC(=O)c3ccc(Cl)cc3)ccc2OC[C@@H]2O[C@H](CC(=O)NCc3cccc(F)c3)CC[C@H]21 | inactive
41 | CCN(CC(=O)Nc1ccc(NC(C)=O)cc1)C(=O)c1ccc(N2CCC(C)CC2)c([N+](=O)[O-])c1 | inactive
42 | Cc1c(CCC(=O)O)c(=O)oc2c(C)c(OCc3ccccc3Cl)ccc12 | inactive
43 | COc1ccc(C(C)=O)cc1CS(=O)(=O)CC(=O)NCCc1c[nH]c2ccccc12 | inactive
44 | O=C(CN(Cc1ccco1)Cc1ccco1)Nc1cc(S(=O)(=O)N2CCCCC2)ccc1Cl | inactive

Row | SMILES | outcome
45 | Cc1c(OCC(=O)NCCN2CCOCC2)ccc2c3c(c(=O)oc12)CCC3 | inactive
46 | Oc1cc2c(cc1O)C(c1ccccc1)CNCC2 (configuration not stated) | inactive
47 | COc1ccc(OC)c(C2CC(c3ccccc3)=NN2C(=S)Nc2ccccc2)c1 (configuration not stated) | inactive
48 | CCOc1ccc(N(CC)C(=O)COc2cc(=O)n(C)c3ccccc23)cc1 | inactive
49 | CCOC(=O)c1c(C)[nH]c(C)c1C(=O)COC(=O)c1ccc([N+](=O)[O-])s1 | inactive
50 | C/C=C/c1ccc([C@H]2[C@@H](CO)N(C(=O)COC)[C@@H]2CNC(=O)CC)cc1 | inactive
51 | Cc1cc(/C=N/NC(N)=S)c(O)c(/C=N/NC(N)=S)c1 | inactive
52 | Cc1cc2c(cc1C)C(c1ccccc1OC(C)C)CC(=O)N2 (configuration not stated) | inactive
53 | O=C(Nc1ccccc1)c1nc[nH]c1C(=O)Nc1ccccc1F | inactive
54 | CN(CC(=O)Nc1cccc(S(=O)(=O)N2CCCC2)c1)CC(=O)Nc1ccc(F)c(F)c1F | inactive
55 | COc1cccc(-c2cccc(-c3nc(C(=O)NCC(F)(F)F)cc4c3[C@H](CCO)N([S@@](=O)C(C)(C)C)C4)c2)c1 | inactive
56 | N#Cc1nc(NCC(F)F)nc(Nc2cc(F)cc(F)c2)n1 | inactive
57 | COCCCNc1nnc(Cc2ccc(Cl)cc2)c(=O)[nH]1 | inactive
58 | O=C(CN1CCN(S(=O)(=O)c2ccccc2)CC1)Nc1ccccc1Cl | inactive
59 | N#CCC(=O)N/N=C/c1cn(Cc2cccc3ccccc23)c2ccccc12 | inactive
60 | COc1ccc2oc(C(=O)N3CCN(C(=O)c4ccco4)CC3)c(C)c2c1 | inactive
61 | COc1ccc(NC(=O)c2ccc(NC(=O)c3nc4nccc(C)n4n3)cc2)cc1 | inactive
62 | CCCc1nc2ccccc2c(C(=O)OCC(=O)NCc2ccc3c(c2)OCO3)c1CC | inactive
63 | COc1ccc(CC(=O)Nc2nccs2)cc1S(=O)(=O)N1CCOCC1 | inactive
64 | Cc1ccc(S(=O)(=O)N2CCOCC2)cc1NC(=O)COC(=O)c1ccc(Cl)nc1 | inactive
65 | Cc1ccc(S(=O)(=O)Nc2ccc3c(c2)C(=O)N([C@@H](C)CO)C[C@H](C)[C@H](CN(C)S(=O)(=O)c2ccc(C)cc2)OCCCC[C@@H](C)O3)cc1 | inactive
66 | C[C@@H]1CN([C@H](C)CO)C(=O)c2cc(NC(=O)Cc3ccccc3)ccc2O[C@@H]1CN(C)S(C)(=O)=O | inactive

Row | SMILES | outcome
67 | COc1ccc(S(=O)(=O)Nc2ccc3c(c2)C(=O)N([C@H](C)CO)C[C@@H](C)[C@@H](CN(C)Cc2ccc(C(F)(F)F)cc2)O3)cc1 | inactive
68 | C[C@H](CO)N1C[C@H](C)[C@H](CN(C)C(=O)NC2CCCCC2)Oc2ncc(-c3cc4ccccc4o3)cc2C1=O | inactive
69 | COc1ccc(S(=O)(=O)Nc2ccc3c(c2)C(=O)N([C@@H](C)CO)C[C@@H](C)[C@H](CN(C)Cc2ccc(Oc4ccccc4)cc2)O3)cc1 | inactive
70 | Cc1ccc(S(=O)(=O)N(C)C[C@@H]2OCCCC[C@@H](C)Oc3ccc(NS(=O)(=O)c4ccc(Cl)cc4)cc3C(=O)N([C@@H](C)CO)C[C@@H]2C)cc1 | inactive
71 | N#C[C@@H]1[C@H](c2ccc(-c3cccc(F)c3)cc2)[C@H](CO)N1C(=O)NC1CCCC1 | inactive
72 | CCCNC(=O)N1[C@H](CO)[C@@H](c2ccc(C3=CCCC3)cc2)[C@@H]1CN(C)C(C)=O | inactive
73 | CCOc1ccccc1N1CCN(C(=O)c2cc3ccccc3cc2OC)CC1 | inactive
74 | Cc1nn(C)c(C)c1/C=C/C(=O)O | inactive
75 | COc1cc(/C=C/C(=O)O)cc(S(=O)(=O)Nc2ccc3cn[nH]c3c2)c1OC | inactive
76 | COc1ccc(C)cc1NC(=O)CNC(c1ccccc1)c1ccc(C)cc1 (configuration not stated) | inactive
77 | O=C(CSC1=NNC(c2ccccn2)S1)Nc1ccccc1 (configuration not stated) | inactive
78 | CN(C)S(=O)(=O)c1ccc2c(c1)/C(=C/c1cc3c([nH]1)CCCC3)C(=O)N2 | inactive
79 | COC(=O)Cn1c(=NC(=O)c2cc(-c3cccs3)nc3ccccc23)sc2cc(S(N)(=O)=O)ccc21 | inactive
80 | CN(c1ccc(O)cc1)c1nc(-c2cccs2)cs1 | inactive
81 | C=CCN=c1scc(C)n1/N=C/c1ccc(O)c(O)c1 | inactive
82 | COCOc1cccc(CN2CCC(C)(Oc3cccc(C#N)c3)C2)c1 (configuration not stated) | inactive
83 | O=C(NCc1cccs1)c1cc(-c2ccccc2)nn1CC1CC(c2cccc([N+](=O)[O-])c2)=NO1 (configuration not stated) | inactive
84 | C=CCN1C(=O)/C(=C/C=C2/N(CC)c3ccc(S(=O)(=O)N(C)C)cc3N2CC)SC1=S | inactive
85 | COc1ccc(C2CN=NC23CCc2ccccc2C3=O)cc1 (configuration not stated) | inactive
86 | CCOc1ccc(Cl)cc1C1=CC(=O)C[C@H](c2ccc(OC)cc2)C1 | inactive
87 | COc1ccc2c(c1)C(=O)CC(c1ccc3c(c1)OCCO3)O2 (configuration not stated) | inactive
